Assay in all cases: PBM binding z-score (relative to random genomic background probes); higher = stronger binding; sequences stand for … in GC…GCGATTGACAGCGTAGAATGAAGG
Assay [1] relates to RARb homodimer (NR concentration 270 nM). In a few lines: (§1)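 Each nuclear receptor dimer, without ligand, was incubated for 1 h on custom Agilent 4×180K protein-binding microarrays. Binding was detected with antibodies against each partner (one per run), and scanned fluorescence was regression-normalized. The binding z-scores are referenced to random human genomic background probes.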

Assay [2] has as its system RARg:RXRa (NR concentration 270 nM, RXRa partner concentration 90 nM). In a few lines: as §1
The subject of assay [3] is RARg homodimer (NR concentration 270 nM). The method, boiled down: as §1
For assay [4], the system named is RXRa DBDmut IVT, anti-RXR (DBD mutation: RXRa K156A/R161A, NR concentration 90 nM). In a few lines: as §1
The subject of assay [5] is RXRa homodimer (NR concentration 180 nM). In a few lines:
as §1

The test system of assay [6] is THRa:RXRa (NR concentration 90 nM, RXRa partner concentration 90 nM). In a few lines: as §1
Assay [7] deals with THRa homodimer (NR concentration 90 nM). The method, boiled down:
as §1

Assay [8] relates to VDR homodimer (NR concentration 270 nM). The method, boiled down:
as §1

Regarding CCTCGGAGGACATCAGGAGGTCAGAGCTGCCAGA, the PBM binding z-score came out at 3.17 in assay [1]; 3.48 in assay [2]; 3.04 in assay [3]; 0.267 in assay [4]; 2.63 in assay [5]; 2.67 in assay [6]. Moreover, the PBM binding z-score in assay [7] was found to be 1.05; in assay [8] it was 1.06.
In the case of CAAACTGGGTCACAGAGGTCAAAGTCCGTGCGTA, the PBM binding z-score in assay [1] turned out to be 5.5; in assay [2], 7.14; in assay [3], 7.26; in assay [4] it was 3.26; in assay [5] it was 7.99; in assay [6], 4.4. The figures for the PBM binding z-score in assay [7] and in assay [8] were 2.19 and 5.91, respectively.
On to CGAACTAGCTCATTGACAGGACAGTGAATAGTAA, for which the PBM binding z-score in assay [1] was 0.184; in assay [2] it was -0.00563; in assay [3], 0.0455; in assay [4], 0.00616; in assay [5], -0.33; in assay [6] it was -0.0508. Further, the PBM binding z-score in assay [7] is -0.291; in assay [8], -0.0514.
For the sequence TCGCCTAGGTCAGATCGGGCCAGTATACGCTATA, the PBM binding z-score in assay [1] turned out to be 2.21; in assay [2], 2.39; in assay [3] it was 3.24; in assay [4] it was 0.643; in assay [5], 1.38; in assay [6], 3.98. For the same sequence, the results for the PBM binding z-score in assay [7] and in assay [8] were 0.0988 and -0.139, respectively.
In the case of TATACAGAGTCAAAGGCCAGAGTACGAATGTCGA, the PBM binding z-score was 0.843 in assay [1]; 0.902 in assay [2]; 1.01 in assay [3]; -0.862 in assay [4]; 1.03 in assay [5]; -0.0396 in assay [6]. The PBM binding z-score in assay [7] is -0.776; in assay [8], 0.0199.
Take CCGACTGGGGCAAGGTTACCATCACGCACAGCCA: the PBM binding z-score is 1.61 in assay [1]; 1.08 in assay [2]; 1.33 in assay [3]; -0.402 in assay [4]; 1.18 in assay [5]; 1.22 in assay [6]. Also, the PBM binding z-score in assay [7] was 0.274; in assay [8], -0.0347.
Regarding ATCTCTAGGTGACCAAGTTCAGTGAATGCCGAAC, the PBM binding z-score was 1.77 in assay [1]; 1.24 in assay [2]; 1.38 in assay [3]; 0.521 in assay [4]; 0.867 in assay [5]; 1.5 in assay [6]. Also, the PBM binding z-score in assay [7] worked out at 0.429; in assay [8], 2.22.

These data come from the supplement of paper PMC6555819.
